Screening results (PubChem BioAssay)
Hits are enriched below; roughly 17% of the tested compounds scored in any of these assays.
ClpP mod = qHTS Assay for Activators of ClpP; AID 651965, 2013; purified B. subtilis ClpP, FRET peptide cleavage, 20 min; actives 1.9% (n = 340,000); Potency, µM (titrated, usually from 57.5 µM); active means well fitted falling curve with a large enough effect; inconclusive means small, poorly fitted or top-dose-only effect; inactive means no such curve, though single readings can be large or run the other way; further: the source files actives as falling curves though it sought activators and does not explain the sign; nearly all actives have a fitted effect of over 65% in size
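ClpP 10 microg/mL final, pH 8 Tris/KCl buffer with BSA, glycerol, Tween-20; compound pinned in; FRET-FV substrate; RT 20 min; Ex320/Em430; ΔFRET vs ADEP 5.8 microM, DMSO, no enzyme.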
TDP1 inh = blocks human tyrosyl-DNA phosphodiesterase 1; Q9NUW8; recombinant TDP1, AlphaScreen DNA substrate cleavage; Potency, µM (doses to about 130 µM), actives largely listed as inhibitors; actives 0.28% (n = 350,000); AID 485290; further: nearly all actives have a fitted effect of over 40% in size
Target sequence (Q9NUW8 whole entry, looked up): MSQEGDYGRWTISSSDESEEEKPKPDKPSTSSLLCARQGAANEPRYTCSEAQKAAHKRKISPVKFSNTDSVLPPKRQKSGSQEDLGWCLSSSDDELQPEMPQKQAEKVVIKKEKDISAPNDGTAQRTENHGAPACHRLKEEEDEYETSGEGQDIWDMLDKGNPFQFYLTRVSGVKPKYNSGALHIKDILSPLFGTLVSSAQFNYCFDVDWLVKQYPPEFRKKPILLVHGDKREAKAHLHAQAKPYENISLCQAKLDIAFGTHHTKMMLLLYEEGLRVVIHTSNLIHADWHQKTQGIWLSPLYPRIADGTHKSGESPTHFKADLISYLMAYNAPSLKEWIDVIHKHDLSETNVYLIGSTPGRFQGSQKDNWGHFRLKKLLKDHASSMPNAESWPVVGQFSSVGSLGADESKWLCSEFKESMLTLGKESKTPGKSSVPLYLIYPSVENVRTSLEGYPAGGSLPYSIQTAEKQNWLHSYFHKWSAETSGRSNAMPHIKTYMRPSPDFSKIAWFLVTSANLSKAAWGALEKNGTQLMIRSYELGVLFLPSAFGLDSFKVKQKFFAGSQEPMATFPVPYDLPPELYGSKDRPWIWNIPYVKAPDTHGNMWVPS
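Enzyme-compound mixtures sat 15 min at room temperature, followed by a 5 min reaction with 15 nM final substrate and 10 min with AlphaScreen beads. Recombinant human Tdp1 was used at 1 nM final.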
TDP1 cell noCPT = qHTS for Inhibitors of human tyrosyl-DNA phosphodiesterase 1 (TDP1): qHTS in cells in absence of CPT. DT40 Tdp1-/- hTDP1 cells, no CPT, ATP luminescence, 48 h. Potency, µM (highest dose often 46.2 µM), usual class: inhibitors. actives 15% (n = 420,000). AID 686978, 2013; further: nearly all actives have a fitted effect of over 55% in size
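Compound effects on proliferation are scored in DT40 Tdp1-/-;hTDP1 cells in the absence of CPT. ATP levels (CellTiter-Glo luminescence) are recorded after a ≥48 hr, 37 °C incubation.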
DT40 TDP1 CPT = DT40-hTDP1 cell growth loss with CPT; chicken DT40 Tdp1-/-;hTDP1 cells + 20 nM CPT, ATP luminescence, 48 h; Potency, µM (series often up to 46.2 µM), usual class: inhibitors; actives 12% (n = 420,000); further: nearly all actives have a fitted effect of over 55% in size
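Chicken DT40 Tdp1-/- cells stably complemented with human TDP1 were seeded at 400 cells/well in medium containing 20 nM camptothecin, exposed to pin-transferred compounds, and grown at 37 °C for at least 48 hr. Viability was read as ATP luminescence.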
Hits are given with their value; - = inactive; ? = inconclusive; . = not tested or not shown; [ ] = dose if it differs, or a comment. Unless noted, the call rests on the fitted dose curve; in most records, active means well fitted curve in the direction sought with a large enough effect; inconclusive means small, poorly fitted or top-dose-only effect, or another doubt; inactive means no such curve, though single readings can be large; an effect the other way counts as inactive or inconclusive.

SMILES	ClpP mod	TDP1 inh	TDP1 cell noCPT	DT40 TDP1 CPT
Cc1cccc(CN2CCC(CNC(=O)Cn3ncc4c([nH]c5ccc(C)cc54)c3=O)CC2)c1	-	-	?	?
COc1ccc(-c2cc(C)no2)cc1S(=O)(=O)N1CCN(c2cccc(C)c2)C(C)C1 (centres undefined)	?	-	23µM	16µM
CC1CN(C)C(C)c2c1oc1ccc(N)cc21 (centres undefined)	.	-	10µM	?
CCn1c(/C(C#N)=N/O)nc2ccccc21	-	-	-	-
O=C(NCc1cccnc1)C1CCC(c2ccc(Cl)cc2)CC1 (centres undefined)	28µM	-	16µM	?
COCC(C)n1c(C)cc(C(=O)CSc2nc(C)c(C)c(C)n2)c1C (centres undefined)	-	.	15µM	?
C[C@@H]1Cc2c(O)c(O)cc(O)c2C(=O)O1	-	.	?	?
CCN(CC(=O)NC(C)(C)C)C(=O)COc1c(Cl)cc(Cl)c2ccc(C)nc12	-	-	13µM	23µM
COCC(=O)Nc1sc2c(c1C(=O)OC)CCCC2	-	-	-	-
COC(=O)c1ccc(NC(=O)CSc2ccc(-c3sc(-c4ccccc4)nc3C)nn2)cc1	-	-	11.6µM	?
COc1cc(/C=N/Nc2nc3c(c(=O)n(C)c(=O)n3C)n2Cc2ccccc2)ccc1OC(=O)c1ccco1	31.6µM	-	5.17µM	5.8µM
CC12CC(NC(=O)N1CCc1ccccc1)c1cc(Cl)ccc1O2 (centres undefined)	-	-	21µM	?
COc1ccc(C(=O)c2oc3ccc(OC)cc3c2N)cc1	-	-	16µM	?
Cn1c(=O)cc(SCC(=O)NCCC2=CCCCC2)c2ccc(Cl)cc21	-	-	-	-
CCn1c(=O)c2cc(C(=O)NCCc3cccc(C)c3)sc2c2ccccc21	?	-	-	-
CCOC(=O)c1c(C)n(S(=O)(=O)c2ccc(C)cc2)c2ccc(O)c(C(=O)O)c12	.	-	-	-
Cc1cc(C(F)F)n2nc(C(=O)Nc3sc4c(c3C(N)=O)CCC4)nc2n1	-	?	?	?
C=CCn1c(SCC(=O)c2[nH]c(C)c(C(=O)OCC)c2C)nc2scc(-c3ccc(OC)cc3)c2c1=O	-	-	14.6µM	9.2µM
CC(=O)Nc1ccc(CN(C)c2c(C)nc3ccc(C(=O)N4CCN(C(C)=O)CC4)cn23)cc1	-	.	-	-
COC(=O)c1ccccc1NC(=O)c1cc2c(s1)-c1ccccc1OC2	-	-	?	16.4µM
CC(C)(C)c1ccc(NC(=O)COc2ccc(-n3ccnc3)cc2)cc1	-	-	16.4µM	14.6µM
c1ccc(-c2nc(-c3ccncc3)no2)cc1	-	-	-	-
CC(C)c1ccc(CC(=O)N2CCC2(C)C(=O)NCC(C)(C)C)cc1 (centres undefined)	-	.	23µM	?
Cc1ccc(NC(=O)/C=C\C(=O)NCC(=O)O)cc1	-	-	-	-
Cc1ccc(C(O)c2ncc(-c3ccccc3F)[nH]2)c(C)c1 (centres undefined)	-	.	?	?
SMILES	ClpP mod	TDP1 inh	TDP1 cell noCPT	DT40 TDP1 CPT
CN(C)S(=O)(=O)c1ccc(NC(=O)Cn2nc(-c3ccc4c(c3)OCCO4)ccc2=O)cc1	.	.	21µM	?
COc1ccc(NC(=O)C(=O)NCC2CCCN2S(=O)(=O)c2ccc(C)cc2)cc1 (centres undefined)	.	-	0.018µM	0.0058µM
CN(C)c1ccc(/C=C/c2ccc3c4ccccc4ccc3[n+]2-c2ccccc2)cc1	-	-	0.16µM	0.21µM
CC(=O)N1c2ccc(S(=O)(=O)N3CCC(C(=O)N4CCN(c5ccccc5F)CC4)CC3)cc2CC1C (centres undefined)	-	-	?	26µM
CCOC(=O)C1(C)C=C(Nc2cccc(C(=O)O)c2)C(=O)N1c1ccccc1 (centres undefined)	-	.	-	?
COc1cccc(CCNC(=O)Cn2c(-c3cccs3)cc3ccccc32)c1	-	-	?	21µM
CCN(CC)CCOCCOC(=O)C(CC)(CC)c1ccccc1 (tested in a mixture with another compound)	.	-	.	.
CN(c1ccccc1)S(=O)(=O)c1ccc(C(=O)Nc2nnc(-c3ccc(F)cc3)o2)cc1	-	-	6.51µM	9.2µM
C=CCOC(=O)c1[nH]c2c(c1C)C(=O)CC(c1ccco1)C2 (centres undefined)	-	.	0.0065µM	0.0206µM
CC(O)/C=C/c1ccc2ccccc2n1 (centres undefined)	-	-	?	13µM
CCOc1ccc(/C=C/c2nc(C#N)c(NC(C)c3ccccc3)o2)cc1 (centres undefined)	-	-	12µM	13µM
CC(C)C(c1nnnn1Cc1ccccc1)N1CCc2ccccc2C1 (centres undefined)	-	-	16.4µM	?
COc1ccc(CC(=O)Nc2nc(-c3ccncc3)cs2)cc1	.	-	-	-
COc1ccc(Cn2c(SCC(=O)N(C)Cc3ccccc3)nc3ccccc32)cc1	-	-	?	?
COc1ncc2nc(-c3cccs3)c(=O)n(CCc3ccccc3)c2n1	.	.	-	-
CCN(Cc1nc2ccccc2c(=O)[nH]1)C(=O)c1cc(C2CC2)nn1-c1ccccc1	-	-	?	?
Cc1ccc(Cl)cc1N1CCN(C(=O)c2cccn2-c2nnc(N3CCCC3)s2)CC1	-	-	15µM	12µM
COCCOC(=O)c1cc(C(=O)c2cc(F)ccc2O)coc1=N	16µM	-	-	-
Cc1ccc2nc(C)cc(C(=O)OCC(=O)c3ccc(Cl)c([N+](=O)[O-])c3)c2c1	-	-	?	16.4µM
CCCn1c(=O)c(C(=O)N/N=C/c2ccc(F)cc2)c(O)c2ccccc21	.	-	5.2µM	9.2µM
O=C(NC(NC(=S)N1CCOCC1)C(Cl)(Cl)Cl)c1cccc2ccccc12 (centres undefined)	-	-	-	?
Cc1ccc2c(c1)c1c(n2CC(O)CN2CCCCC2C)CCCC1 (centres undefined)	-	-	?	?
CCOc1ccccc1C(=O)Nc1ccc(S(=O)(=O)N2CCN(C)CC2)cc1	-	-	-	?
COc1ccccc1NC(=O)c1cccc2c(Br)cccc12	-	.	?	-
O=C(NCCc1ccccc1F)C1CC(=O)N(c2ccc3c(c2)OCCO3)C1 (centres undefined)	-	.	-	-
SMILES	ClpP mod	TDP1 inh	TDP1 cell noCPT	DT40 TDP1 CPT
Cc1ccc(N2C(=O)CC(N3CCN(c4ccccn4)CC3)C2=O)cc1 (centres undefined)	-	.	-	-
Cc1ccccc1Cn1ccc(NC(=O)CCSc2nc(-c3ccco3)cc(C(F)(F)F)n2)n1	28.2µM	-	?	-
COc1ccccc1N1CCN(c2nc(CNC(=O)c3ccc(C)c(C)c3)nc3ccccc23)CC1	.	.	-	-
NC(c1csc(Nc2cnccn2)n1)C1CCCCC1 (centres undefined)	-	.	-	23µM
COc1ccc2c(c1)-c1nc(-n3ncc(C(=O)NC[C@@H]4CCCN5CCCC[C@H]45)c3C)ncc1CC2	.	.	9.2µM	?
COCCCNC(=O)C1CCN(c2cc(C)nc3c(-c4ccc(OC)c(OC)c4)c(C)nn23)CC1	-	-	16.4µM	-
